Screening data (PubChem BioAssay)
SARS PLpro yeast: blocks SARS-CoV papain-like protease in a yeast assay; S. cerevisiae expressing SARS-CoV PLpro, growth rescue; Potency, µM (series often up to 32.9 µM), for inactives: top-dose activity, positive = growth rescue, hits mostly activators; 330,000 compounds, 0.19% hits; calls by dose curve; further: 0% is about no effect; nearly all actives have a fitted effect of over 55% in size
Pf growth 96h: inhibits malaria parasite growth, 96 h | Potency, µM (titrated, usually from 28.7 µM), for the others: at the top dose activity change, negative = inhibition, actives largely listed as inhibitors | AID 504834 | 320,000 compounds, 6.9% hits | P. falciparum luciferase reporter growth, 96 h; further: on the % scale 0 is the no-effect control and ±100 the full control effect
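Parasite growth measured via integrated firefly luciferase reporter in P. falciparum. Infected erythrocytes at 2% hematocrit, 0.05% parasitemia final were treated 96 hours at 37 C under 5% CO2, and luminescence was read.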
HCV inh: HCV inhibition; Huh7.5.1 HCVcc-Cre infection, luciferase reporter, 44 h; Potency, µM (series often up to 41.8 µM), without a hit: at the highest dose activity change, negative = inhibition, actives largely listed as inhibitors; 340,000 compounds, 3.4% hits; AID 651820; further: on the % scale 0 is the no-effect control and ±100 the full control effect
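Whole-lifecycle infectious HCVcc-Cre system; cells 1,000/well, compound then virus (~0.5 moi) added 4 h after plating, 44 h culture. Luciferase read 15 sec following 15 min substrate incubation, room temp.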
AMA1-RON2 inh: AMA1-RON2 (P. falciparum) interaction inhibition | Potency, µM (top dose mostly 58.2 µM), for the others: at the top dose activity change, negative = inhibition, usual class: inhibitors | AlphaScreen AMA1-biotinylated RON2 peptide binding | AID 720542 | 360,000 compounds, 0.2% hits;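 further: 0% = vehicle wells and -100% = peptide control; nearly all actives have a fitted effect of over 45% in size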
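AMA1 (3D7) with his tag at 25 nM final met compounds first, then biotinylated RON2 peptide at 25 nM; detection used donor plus acceptor beads, 10 µg/mL apiece, read by AlphaScreen after 30 min at room temperature.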
NS1 function inh: blocks influenza NS1 protein function. Potency, µM (titrated, usually from 46.1 µM), inactives show top-dose activity, positive = more growth. 270,000 compounds, 0.4% hits. AID 2326; calls by dose curve; further: actives are rising curves; nearly all actives have a fitted effect of over 50% in size
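Recovery from NS1-induced slow growth read by OD600 in budding yeast switched to galactose assay medium (pH 6.0, -URA) at 1:100 dilution. Compound 23 nl per well; the matching strain lacking NS1 serves as control.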
Pf growth 48h: P. falciparum growth inhibition at 48 hours (one generation). P. falciparum luciferase growth in erythrocytes, 48 h. 310,000 compounds, 5.9% hits. Potency, µM (titrated, usually from 28.7 µM), for the others: top-dose activity change, negative = inhibition, hits mostly inhibitors; further: on the % scale 0 is the no-effect control and ±100 the full control effect
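First compound was added to culture medium, then infected red cells at 0.1% parasitemia and 2% hematocrit (final). After incubation at 37 C under 5% CO2, luciferase detection reagent was dispensed and light output recorded.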
An asterisk follows results filed as active. In the library only some 12% were active in any assay of this set; here they are far more common. Unless noted, the call rests on the fitted dose curve; in most records, active means well fitted curve in the direction sought with a large enough effect; inconclusive means small, poorly fitted or top-dose-only effect, or another doubt; inactive means no such curve, though single readings can be large; an effect the other way counts as inactive or inconclusive. Potency means the concentration at half of the fitted maximal effect.

For O=[N+]([O-])c1cc(Cl)cc(/C=N/NC(=S)Nc2ccc(S(=O)(=O)N3CCOCC3)cc2)c1O the results were SARS PLpro yeast 8.5%, Pf growth 96h inconclusive, HCV inh -3.3%, AMA1-RON2 inh 10µM*, NS1 function inh -7.5% and Pf growth 48h 0.465µM*.
`COc1ccc(NC(=O)Cc2c(F)cccc2Cl)c(OC)c1` gave SARS PLpro yeast -4.6%, Pf growth 96h -15.0%, HCV inh inconclusive, AMA1-RON2 inh -2.6%, NS1 function inh 4.3% and Pf growth 48h 10.2%.
For CCC/C=C/c1ccc(CN2C(CC(C)C)C(=O)N(Cc3cn(CC4CCCCC4)nn3)CCS2(=O)=O)cc1 (stereo not drawn) the results were AMA1-RON2 inh 0.6%.
c1ccc(-c2nnn(CCN3CCCCC3)n2)cc1 was read as NS1 function inh 0.0%.
`O=C(N/N=C/c1ccc(F)cc1)c1c(O)c2ccccc2[nH]c1=O` gave SARS PLpro yeast -26.0%, Pf growth 96h -8.2%, HCV inh 20.1%, AMA1-RON2 inh 65.8%, NS1 function inh 4.5% and Pf growth 48h 22.9%.
Screening CN1CCc2c(sc(NC(=O)c3cc(Cl)sc3Cl)c2C(N)=O)C1 returned SARS PLpro yeast 1.8%, Pf growth 96h inconclusive, HCV inh 12.6µM*, AMA1-RON2 inh 8.2%, NS1 function inh -23.5% and Pf growth 48h inconclusive.
Screening COc1ccccc1CN1CCNC(=O)C1CC(=O)NCCC1=CCCCC1 (stereo not drawn) returned SARS PLpro yeast 0.6%, Pf growth 96h inconclusive, HCV inh -2.2%, AMA1-RON2 inh 3.4%, NS1 function inh -3.9% and Pf growth 48h inconclusive.
`Oc1ccc(N2CCN(C(=S)NCCc3ccccc3)CC2)cc1` gave SARS PLpro yeast -25.8%, Pf growth 96h 138.8%, HCV inh inconclusive, AMA1-RON2 inh 83.0%, NS1 function inh -117.2% and Pf growth 48h inconclusive.
CCc1nc(-c2ccc(OC)c(OC)c2)cc2cc(OC)c(OC)cc12 was read as SARS PLpro yeast 26.8%, Pf growth 96h 9.28µM*, HCV inh 3.16µM*, AMA1-RON2 inh 2.0%, NS1 function inh -9.4% and Pf growth 48h -22.3%.
Screening CC1Cc2cc(-c3csc(NC(=O)Cc4ccccc4)n3)ccc2N1S(C)(=O)=O (stereo not drawn) returned SARS PLpro yeast 15.3%, Pf growth 96h inconclusive, HCV inh 0.708µM*, AMA1-RON2 inh -7.3% and NS1 function inh 18.6%.
`CC(C(=O)O)n1cc(Cl)cn1` (stereo not drawn) gave SARS PLpro yeast -4.2%, Pf growth 96h 40.8%, HCV inh 4.47µM*, AMA1-RON2 inh 11.1% and Pf growth 48h 5.5%.
For CCOC(=O)c1cnc(SC)nc1Oc1cccc(NS(=O)(=O)c2ccc(F)cc2)c1 the results were SARS PLpro yeast 14.7%, Pf growth 96h inconclusive, HCV inh inconclusive, AMA1-RON2 inh 2.1%, NS1 function inh -5.9% and Pf growth 48h -73.3%.
O=C(CCC(=O)Nc1ccc(F)cc1)N/N=C/c1ccccc1 was read as SARS PLpro yeast -1.7%, Pf growth 96h 1.47µM*, HCV inh 7.8%, AMA1-RON2 inh 18.4%, NS1 function inh -1.0% and Pf growth 48h 4.2%.
For Cn1nnc2cc(NC(=O)Nc3cccc(C(F)(F)F)c3)ccc21 the results were SARS PLpro yeast 13.9%, Pf growth 96h 0.1%, HCV inh -1.7%, AMA1-RON2 inh 1.4% and NS1 function inh 6.2%.
